Among the data in PubChem BioAssay (NCATS) are Potency values, retold here.

Assay [1] is described as follows: S16 Schwann cell PMP22 intronic element beta-lactamase assay (AID 624044; calls by dose curve; note: nearly all actives have a fitted effect of over 15% in size). To be noted: S16 rat Schwann cells, PMP22 element beta-lactamase FRET, 24 h; ratio activity, negative = inhibition: at 38.3 µM (top of the series). In outline:
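Rat S16 Schwann cells with beta-Lac driven by a PMP22 intronic element, compound-treated 24 h at 37 °C. LiveBLAzer FRET B/G read: 460 nm normalized to potassium clavulanate vs DMSO; 535 nm FRET as viability; concentration-effect curves classified.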

Another assay concerns AA1029. Nature of the assay: qHTS profiling for inhibitors of Plasmodium falciparum proliferation (AID 504749). Note: nearly all actives have a fitted effect of over 60% in size. Note: potency is the fitted concentration of half-maximal effect. To be noted: P. falciparum in erythrocytes, SYBR Green DNA, 72 h; series mostly up to 28.7 µM. In outline: (§1)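 Three-day growth assay of blood-stage parasites in erythrocytes (0.3% parasitemia, 2.5% hematocrit) at 37 C, 5% CO2, quantified by SYBR Green DNA staining after overnight detergent lysis.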

The next assay has as its system AS120. Described as above. To be noted: P. falciparum in erythrocytes, SYBR Green DNA, 72 h; series mostly up to 28.7 µM. Put shortly: as §1
For another assay, the system named is ATS189. The assay is described as above. To be noted: P. falciparum in erythrocytes, SYBR Green DNA, 72 h; series mostly up to 28.7 µM. Put shortly:
as §1

Another assay has as its system C2A. Described as above. To be noted: P. falciparum in erythrocytes, SYBR Green DNA, 72 h; series mostly up to 28.7 µM. Put shortly:
as §1

The next assay relates to CP194. The description is as above. To be noted: P. falciparum in erythrocytes, SYBR Green DNA, 72 h; series mostly up to 28.7 µM. In outline:
as §1

For another assay, the system named is CP201. The assay is described as above. To be noted: P. falciparum in erythrocytes, SYBR Green DNA, 72 h; series mostly up to 28.7 µM. In outline: as §1
The subject of another assay is CP203. The assay is described as above. To be noted: P. falciparum in erythrocytes, SYBR Green DNA, 72 h; series mostly up to 28.7 µM. Put shortly:
as §1

For a further assay, the system named is CP217. The assay is described as above. To be noted: P. falciparum in erythrocytes, SYBR Green DNA, 72 h; series mostly up to 28.7 µM. In outline: as §1
The test system of a further assay is CP237. The description is as above. To be noted: P. falciparum in erythrocytes, SYBR Green DNA, 72 h; series mostly up to 28.7 µM. Put shortly: as §1
The subject of a further assay is CP250. Described as above. To be noted: P. falciparum in erythrocytes, SYBR Green DNA, 72 h; series mostly up to 28.7 µM. Put shortly: as §1
The subject of another assay is CP256. The description is as above. To be noted: P. falciparum in erythrocytes, SYBR Green DNA, 72 h; series mostly up to 28.7 µM. In outline:
as §1

The next assay has as its system CP268. The description is as above. To be noted: P. falciparum in erythrocytes, SYBR Green DNA, 72 h; series mostly up to 28.7 µM. Put shortly: as §1
Another assay has as its system CP297. The assay is described as above. To be noted: P. falciparum in erythrocytes, SYBR Green DNA, 72 h; series mostly up to 28.7 µM. Put shortly:
as §1

In the next assay the test system is CP305. The assay is described as above. To be noted: P. falciparum in erythrocytes, SYBR Green DNA, 72 h; series mostly up to 28.7 µM. Put shortly:
as §1

The test system of the next assay is CP325. The description is as above. To be noted: P. falciparum in erythrocytes, SYBR Green DNA, 72 h; series mostly up to 28.7 µM. Put shortly: as §1
A further assay relates to HB3. The assay is described as above. To be noted: P. falciparum in erythrocytes, SYBR Green DNA, 72 h; series mostly up to 28.7 µM. In outline:
as §1

A further assay has as its system PC15. Described as above. To be noted: P. falciparum in erythrocytes, SYBR Green DNA, 72 h; series mostly up to 28.7 µM. In outline:
as §1

The next assay deals with PC49. The description is as above. To be noted: P. falciparum in erythrocytes, SYBR Green DNA, 72 h; series mostly up to 28.7 µM. In outline: as §1
The next assay concerns TAB109. The assay is described as above. To be noted: P. falciparum in erythrocytes, SYBR Green DNA, 72 h; series mostly up to 28.7 µM. Put shortly:
as §1

Records with an inconclusive call do not appear. Active and inactive are the calls of the source. Unless noted, calls come from the whole dose curve; as a rule, active = well fitted inhibition curve with a large enough effect; inconclusive = small, poorly fitted or top-dose-only effect; inactive = flat fitted curve, though single readings scatter.

For `CC1OC(OC2CCC3(C)C(CCC4C3CC(O)C3(C)C(C5=CC(=O)OC5)CCC43O)C2)CC(O)C1OC1CC(O)C(OC2CC(O)C(OC3OC(CO)C(O)C(O)C3O)C(C)O2)C(C)O1` (configuration not stated), the Potency entry (in [1]; in the assay on AA1029; in the assay with AS120; with ATS189; with C2A; with CP194) was “inactive” each time. In addition, the Potency result in the assay on CP201, in the assay with CP203, with CP217, in the assay on CP237, in the assay on CP250 and in the assay with CP256 was “inactive” each time. Further, the Potency entry in the assay on CP268, with CP297, in the assay on CP305, in the assay with CP325, with HB3 and in the assay on PC15 was “inactive” in each case. The Potency result in the assay with PC49 and with TAB109 was “inactive” throughout.
Turning to `CCCCCCCCCCCCCCCC(=O)OC[C@H](O)[C@H]1OC[C@@H](O)[C@@H]1O`, the Potency entry (in assay [1]; with AA1029; in the assay on AS120; in the assay with ATS189; with C2A; in the assay with CP194) was “inactive” throughout. Further, the Potency result with CP201, in the assay on CP203, in the assay on CP217, with CP237, in the assay with CP250 and with CP256 was “inactive” throughout. Further, the Potency result in the assay on CP268, in the assay on CP297, in the assay with CP305, in the assay with CP325, in the assay with HB3 and in the assay on PC15 was “inactive” throughout. Also, the Potency entry in the assay with PC49 was “inactive”.
In the case of `CO/N=C(/C(=O)N[C@@H]1C(=O)N2C(C(=O)O)=C(CSC(=O)c3ccco3)CSC12)c1csc(N)n1` (some centres not stated), the Potency entry (in assay [1]; in the assay on AA1029; in the assay on AS120; in the assay on ATS189; in the assay on C2A; in the assay on CP194) was “inactive” in each case. Moreover, the Potency result in the assay on CP201, in the assay with CP203, in the assay on CP217, in the assay with CP237, with CP250 and in the assay with CP256 was “inactive” in each case. Moreover, the Potency result in the assay on CP268, with CP297, in the assay with CP325, in the assay on HB3, with PC15 and in the assay on PC49 was “inactive” each time. The Potency entry with TAB109 is “inactive”.
Consider `C[n+]1c2cc(N)ccc2cc2ccc(N)cc21`, for which, in assay [1], the Potency result was “inactive”. In addition, the Potency with AA1029 is 708 nM (active); in the assay on AS120 it was 1 µM (active); with ATS189 it was 1.12 µM (active); with C2A it was 1 µM (active); in the assay on CP194, 1.2 µM (active); with CP201, 1.69 µM (active). For the same compound, the Potency was 1.07 µM (active) with CP203; 891 nM (active) in the assay with CP217; 282 nM (active) in the assay with CP237; 1.12 µM (active) with CP250; 1 µM (active) with CP256; 757 nM (active) in the assay on CP268. The Potency in the assay on CP297 is 1.35 µM (active); in the assay with CP305, 757 nM (active); in the assay on CP325, 953 nM (active); with HB3, 447 nM (active); in the assay with PC15, 178 nM (active); with PC49 it was 447 nM (active). For the same compound, in the assay on TAB109, the Potency was 447 nM (active).
As to `CC1(Cn2ccnn2)[C@H](C(=O)O)N2C(=O)C[C@H]2S1(=O)=O` (some centres not stated), the Potency entry with AA1029, in the assay on AS120, with ATS189, in the assay on C2A, in the assay on CP194 and with CP201 was “inactive” throughout. Moreover, the Potency entry in the assay on CP203, with CP217, in the assay on CP237, in the assay with CP250, with CP256 and with CP268 was “inactive” throughout. For the same compound, the Potency entry in the assay on CP297, with CP305, in the assay with CP325, in the assay with HB3, with PC15 and with PC49 was “inactive” throughout. For the same compound, the Potency entry in the assay on TAB109 was “inactive”.
